Among the data in PubChem BioAssay (Tox21) are outcome and Potency values, retold here.

Inconclusive results are not listed. A call without a number means that no potency is given here. The source holds several records for some structures; these can differ, active in one and inactive in another. Calls of active or inactive are those of the source. The call rests on the fitted dose curve; in most records, active means well fitted curve in the direction sought with a large enough effect in the repeat runs; inconclusive means weak or mixed curves; inactive means no such curve, though single readings can be large; an effect the other way counts as inactive or inconclusive.

A short description of one assay: qHTS RealTime-Glo MT Cell Viability Assay in HepG2 cells - 0 hour (AID 1224889). Further: nearly all actives have a fitted effect of over 50% in size. Particulars: RealTime-Glo luminescence; series mostly up to 76.8 µM. In short, it runs like this: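 Cells + NanoLuc/prosubstrate dispensed (600 cells/well) → 5 h at 37 C/5% CO2 → compounds in DMSO transferred → 40 h incubation at 37 C, luminescence read at 0, 8, 16, 24, 32, 40 h.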
(In general: In qHTS, concentration-response curves come from the screen itself.)
As for `CN(C)CCC#N`, the result was inactive.
On the same count and under the same terms, with `CCCOC(=O)c1ccccc1C(=O)OCCC` the entry was “inactive”; with `CNC(=O)Oc1cccc2ccccc12`, “inactive”; with `O=C(O)C1C(C(=O)O)C2(Cl)C(Cl)=C(Cl)C1(Cl)C2(Cl)Cl` (stereo not given), “inactive”.
Turning to `c1ccc2c(c1)CCCC2`, the compound was called inactive.
On the same count and under the same terms, in the case of `O=[N+]([O-])c1ccc(Cl)cc1` it was “inactive”.
On the same count and under the same terms, with `CC(C)(C)C(=O)CCl` the entry was “inactive”; with `Nc1nc(N)nc(NC2CC2)n1`, “inactive”; with `CN(C)C(=O)C(c1ccccc1)c1ccccc1`, “inactive”.
Still for that read-out and setting: with `C/C=C/c1ccc2c(c1)OCO2` the entry was “inactive”.
As to `COP(=S)(OC)SCN1C(=O)c2ccccc2C1=O`, the result was inactive.
Turning to `CC[N+](=O)[O-]`, the compound was classed as inactive.
Same read-out and setting: in the case of `Sc1ccccc1` it was “inactive”; in that of `CCSC(=O)N1CCCCCC1`, “inactive”; in that of `Cl[C@H]1OCCO[C@@H]1Cl`, “inactive”.
On the same count and under the same terms, in the case of `C=CC(=O)OCC(CC)CCCC` (stereo not given) it was “inactive”.
For `O=[N+]([O-])c1cc([As](=O)(O)O)ccc1O`, the compound was classed as inactive.
Still for that read-out and setting: with `CCOc1ccc(N)cc1` the entry was “inactive”; with `Nc1ccc(N)cc1`, “inactive”.
Same read-out and setting: with `CCNc1nc(Cl)nc(NC(C)C)n1` the entry was “inactive”; with `C=CC#N`, “inactive”.
On the same count and under the same terms, in the case of `C=C(C)C(=O)OCC(CC)CCCC` (stereo not given) it was “inactive”.
Regarding `Cc1cc(Cl)ccc1OC(C)C(=O)O` (stereo not given), the compound was called inactive.
Still for that read-out and setting: with `CCCCC(CC)C(=O)Cl` (stereo not given) the entry was “inactive”; with `COc1cc(-c2ccc(N)c(OC)c2)ccc1N`, “inactive”; with `O=P1(NCCCl)OCCCN1CCCl` (stereo not given), “inactive”.
Still for that read-out and setting: in the case of `O=C(O)C(Br)Br` it was “inactive”; in that of `Cc1cccc(C)c1NC(=O)CN1CCCC1=O`, “inactive”.
Same read-out and setting: with `[N-]=[N+]=CC(=O)OC[C@H](N)C(=O)O` the entry was “inactive”.
In the case of `OCc1ccco1`, the outcome was inactive.

Another assay is described as follows: A CellTox Green Cytotoxicity Assay to monitor cytotoxicity in HepG2 cells - 8 hour (AID 1224890). Further: nearly all actives have a fitted effect of over 45% in size. Further: potency means the concentration at half of the fitted maximal effect. To be noted: CellTox Green fluorescence; series mostly up to 76.8 µM. The method, boiled down: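 HepG2 cells, 600/well, preincubated 5 h with CellTox Green dye, then exposed to Tox21 compounds in DMSO at 37 C for up to 40 h. Dead-cell DNA fluorescence read at the indicated time point.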
Turning to `CN(C)CCC#N`, the Potency entry was “inactive”.
On the same count and under the same terms, in the case of `CCCOC(=O)c1ccccc1C(=O)OCCC` it was “inactive”.
On the same count and under the same terms, with `CNC(=O)Oc1cccc2ccccc12` the entry was “inactive”; with `O=C(O)C1C(C(=O)O)C2(Cl)C(Cl)=C(Cl)C1(Cl)C2(Cl)Cl` (stereo not given), “inactive”.
Same read-out and setting: with `c1ccc2c(c1)CCCC2` the entry was “inactive”; with `O=[N+]([O-])c1ccc(Cl)cc1`, “inactive”; with `CC(C)(C)C(=O)CCl`, “inactive”.
In the case of `Nc1nc(N)nc(NC2CC2)n1`, the Potency result was “inactive”.
On the same count and under the same terms, in the case of `CN(C)C(=O)C(c1ccccc1)c1ccccc1` it was “inactive”; in that of `C/C=C/c1ccc2c(c1)OCO2`, “inactive”; in that of `COP(=S)(OC)SCN1C(=O)c2ccccc2C1=O`, “inactive”.
On the same count and under the same terms, in the case of `CC[N+](=O)[O-]` it was “inactive”.
As for `Sc1ccccc1`, the Potency result was “inactive”.
Still for that read-out and setting: with `CCSC(=O)N1CCCCCC1` the entry was “inactive”; with `Cl[C@H]1OCCO[C@@H]1Cl`, “inactive”.
The same measure, in the same setting: in the case of `C=CC(=O)OCC(CC)CCCC` (stereo not given) it was “inactive”; in that of `O=[N+]([O-])c1cc([As](=O)(O)O)ccc1O`, “inactive”; in that of `CCOc1ccc(N)cc1`, “inactive”.
Still for that read-out and setting: with `Nc1ccc(N)cc1` the entry was “inactive”.
`CCNc1nc(Cl)nc(NC(C)C)n1`: the Potency result is “inactive”.
Still for that read-out and setting: in the case of `C=CC#N` it was “inactive”; in that of `C=C(C)C(=O)OCC(CC)CCCC` (stereo not given), “inactive”; in that of `Cc1cc(Cl)ccc1OC(C)C(=O)O` (stereo not given), “inactive”.
On the same count and under the same terms, with `CCCCC(CC)C(=O)Cl` (stereo not given) the entry was “inactive”; with `COc1cc(-c2ccc(N)c(OC)c2)ccc1N`, “inactive”; with `O=P1(NCCCl)OCCCN1CCCl` (stereo not given), “inactive”.
The same measure, in the same setting: in the case of `O=C(O)C(Br)Br` it was “inactive”.
Turning to `Cc1cccc(C)c1NC(=O)CN1CCCC1=O`, the Potency result is “inactive”.
The same measure, in the same setting: in the case of `[N-]=[N+]=CC(=O)OC[C@H](N)C(=O)O` it was 38.9 µM (active) and inactive; in that of `OCc1ccco1`, “inactive”.
